Measured values taken from PubChem BioAssay (NCATS).
Records with an inconclusive call do not appear. Active and inactive are the calls of the source. The call rests on the fitted dose curve; in most records, active means well fitted inhibition curve with a large enough effect; inconclusive means small, poorly fitted or top-dose-only effect; inactive means flat fitted curve, though single readings scatter.

The compounds below were run against Calcium and integrin-binding protein 1 (Homo sapiens) (UniProt Q99828) (assay: Primary qHTS for Identification of Calcium Integrin Binding Protein 1 (CIB1) Competitor (AID 1508620; further: top concentration of the series differs between compounds)). Conditions: CIB1-GST / FITC-alphaIIb peptide fluorescence polarization; series mostly up to 114 µM; activity change, negative = inhibition: at the top concentration.
Procedure, shortened: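 Fluorescence polarization competition: GST-tagged CIB1 (1 uM final) preincubated with compound 15 min at room temperature, then FITC-labelled alphaIIb peptide (100 nM final) added. After 15 min at room temperature, polarization read at Ex 480/Em 540.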
On the % scale 0 is the no-effect control and ±100 the full control effect.

Calcium and integrin-binding protein 1 (Homo sapiens), sequence (Q99828 whole entry, looked up): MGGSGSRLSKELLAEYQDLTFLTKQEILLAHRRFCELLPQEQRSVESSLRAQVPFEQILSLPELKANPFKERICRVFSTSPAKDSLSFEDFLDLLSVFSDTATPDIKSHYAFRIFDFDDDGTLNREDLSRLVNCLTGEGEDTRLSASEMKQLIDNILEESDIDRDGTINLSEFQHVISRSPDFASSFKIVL

SMILES | activity change, negative = inhibition
O=S(=O)(Nc1cccc2cccnc12)c1ccc2ccccc2c1 | -3.92% (inactive)
CN(C)c1cccc(-c2cnc(N3CCC(C(N)=O)CC3)nc2)c1 | 3.93% (inactive)
O=[S+]([O-])(c1ccc2c(c1)OCCO2)N1CCN([S+](=O)([O-])c2ccc(F)cc2Br)CC1 | -1% (inactive)
O=S(=O)(c1ccc2c(c1)OCO2)N1CCN(S(=O)(=O)c2c(F)cccc2F)CC1 | 1.85% (inactive)
CCN(CC)c1cc2c(cc1S(=O)(=O)Nc1ccc(C)c(C)c1)CCC(=O)N2 | 4.9% (inactive)
CCOc1ccc(CCNC(=O)c2csc(Br)n2)cc1OCC | 3.56% (inactive)
N#Cc1cccc(-c2ccc(NC(=O)c3cccs3)cn2)c1 | 1.34% (inactive)
Fc1ccc(-c2ccc(Nc3nc(-c4ccncc4)nc4ccccc34)cc2F)c(F)c1 | 1.48% (inactive)
c1nc(NCC2CCCOC2)c2cc(-c3ccc4c(c3)OCO4)ccc2n1 (configuration not stated) | -13.3% (inactive)
Fc1cc(Nc2nc(-c3ccncc3)nc3ccccc23)ccc1-c1cccc(C(F)(F)F)c1 | 2.8% (inactive)
Cc1cc2c(s1)c1cnn(Cc3ccc(C)c(F)c3F)c(=O)c1n2C | 12.4% (inactive)
Cc1cc(C)nc(NC(=S)N2CCN(c3cccc(S(C)(=O)=O)c3)CC2)c1 | -3.91% (inactive)
Cc1cc2c(s1)c1cnn(Cc3cc(F)c(Cl)cc3Cl)c(=O)c1n2C | -2.19% (inactive)
NCCCNc1ncnc2ccc(-c3ccc4c(c3)OCO4)cc12 | 5.05% (inactive)
O=C(OCC#CCSc1nnc(-c2cccc3ccccc23)o1)c1ccc2ccccc2c1 | -0.405% (inactive)
CC(C)(C)OC(=O)Cc1nnc(-c2nc3ccccc3[nH]2)o1 | -4.45% (inactive)
N#Cc1nonc1-c1ccccc1 | 1.62% (inactive)
